Test results as given in PubChem BioAssay (NCI).
About 83,000 compounds went through this panel and 20% of them were active in at least one assay; those are over-represented in the sample as a whole.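 Step 1: grow cells in 96-well plates. Step 2: add test compound at a single concentration. Step 3: incubate 48 h. Step 4: record percent growth.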 Calls of active or inactive are those of the source. The calls were made as follows: active = growth percent below 10; inactive = the rest.

system: MDA-MB-468 breast; assay: NCI-60 one-dose screen, 48 h (100 = growth as untreated, 0 = no growth, -100 = all killed); conditions: 10 µM unless noted

| SMILES | growth |
| --- | --- |
| CCN(CC)c1ccc(/C=N/NC(=O)c2ccc(S(N)(=O)=O)cc2)cc1 | 1.85% (active) |
| CN(C)CCCC1(c2ccc(F)cc2)OCc2cc(-c3csc4ccccc34)ccc21 (configuration not stated) | -68.5% (active) |
| CO[C@H]1/C=C(/C)CCC[C@H](C)[C@H](O)[C@@H](C)C(=O)C(C)(C)[C@@H](O)CC(=O)O[C@@H]1/C(C)=C/c1csc(C)n1 | -23.3% (active) |
| COc1cccc(C2C3=C(COC3=O)N(CCO)c3cc(OC)ccc32)c1 (configuration not stated) | -13.2% (active) |
| COC(=O)[C@]12CC[C@@H](C)[C@H](C)[C@@H]1C1=CC[C@@H]3[C@@]4(C)C(C=O)=C[C@@](C)(COS(C)(=O)=O)[C@@H]4C(=O)C[C@@]3(C)[C@]1(C)CC2 | 38% (inactive) |
| COc1ccc2nc(NC(=O)c3cc(-c4ccc(F)cc4)n4nc(-c5ccccc5)cc4n3)sc2c1 | 103% (inactive) |
| Clc1ccc(COc2ccc(Nc3ncnc4onc(-c5ccccc5)c34)cc2)cc1 | 78.5% (inactive) |
| Cc1ccc(Oc2c(/C=N/NC(=O)Cn3c(=O)sc4ccccc43)c(C)nn2-c2ccccc2)cc1 | 41% (inactive) |
| Cc1nc2cc(Nc3nc(NCCN)nc(Nc4ccc(F)cc4)n3)ccc2n1Cc1ccccc1 | 73.2% (inactive) |
| COc1ccc(/C=c2\c(=O)n(-c3ccccc3)c3nn4c(n23)=NNC42CCCCC2)cc1 | 110% (inactive) |
| N#C/C(=C\c1ccc([N+](=O)[O-])s1)c1nc2cc(Cl)ccc2s1 | 93.7% (inactive) |
| O=C(Nc1cccc2[nH]c(C(F)(F)F)nc12)c1cc(Cl)ccc1Cl | 15.1% (inactive) |
